In PubChem BioAssay AID434970 (Sanford-Burnham Center for Chemical Genomics, 2010) one finds activation factor and activity change, negative = activation data, which are given here for 38 compounds.

Structures are written as SMILES. The campaign covered roughly 11,000 compounds. About 310 (2.8%) were called active. No stated cut-off is given here; in the data, active means activity change below about -85%; inactive means the rest. Shown is part of a subset that was picked to be rich in actives.

In this assay the test system is intestinal alkaline phosphatase [Mus musculus]. Description: mouse intestinal phosphatase enzyme activation – biochemical, luminescence, single concentration, confirmation (AID 434970). As to conditions: purified mouse IAP, CDP-Star luminescence, 30 min, at 10 µM; activation factor: measured here: IAP activation factor, stronger effect = higher value; activity change, negative = activation: stronger effect = lower value.
For `CC(CCc1ccccc1)NC(=O)c1ccncc1` (stereo unspecified), the activation factor was 0.938 and the activity change, negative = activation is 6.2% (inactive).

`O=C(NNS(=O)(=O)c1ccc(Cl)cc1)C1CCN(Cc2ccccc2)CC1`: the activation factor was found to be 1.1 and the activity change, negative = activation was -9.8% (inactive).

With `O=C(NCc1ccc2c(c1)CCO2)Nc1cccc(C(F)(F)F)c1`, the activation factor came out at 2.44 and the activity change, negative = activation is -144% (active).

For `C#CCOCCOCCOCCNc1nc(N2CCN(C(=O)CCCCCCCCCCNC(=O)[C@H](CCCCN)n3cc(C)nn3)CC2)nc(N2CCN(C(=O)CCCCCCCCCCNC(=O)[C@H](CCCN=C(N)N)n3cc(C[C@@H](C)CC)nn3)CC2)n1`, the activation factor is 3.95 and the activity change, negative = activation was -295% (active).

For `Cc1cc(C)cc(NC(=O)Nc2ccc3c(c2)N(C)C(=O)CS3)c1`, the activation factor was found to be 2.54 and the activity change, negative = activation is -154% (active).

Turning to `Cc1cc(C)cc(C(=O)N(NC(=O)Nc2ccc(Cl)cc2)C(C)(C)C)c1`, the activation factor came to 4.22 and the activity change, negative = activation was -322% (active).

With `COc1ccc(/C=N/NC(=O)c2cc(-c3ccccc3OC)nc3ccccc23)cc1COC(C)=O`, the activation factor is 0.929 and the activity change, negative = activation was 7.05% (inactive).

For `O=C1c2cccc3c(N4CCCCC4)ccc(c23)C(=O)N1CCO`, the activation factor is 1.18 and the activity change, negative = activation was -17.9% (inactive).

Turning to `CCOC(=O)C1=CNS(=O)(=O)NC1c1ccc(C)cc1` (stereo unspecified), the activation factor is 0.96 and the activity change, negative = activation was 4.05% (inactive).

Regarding `O=C1CN=C(Nc2ccccc2Cl)N1Cc1ccc2c(c1)OCO2`, the activation factor is 1.07 and the activity change, negative = activation was -7.1% (inactive).

In the case of `COc1ccc(C(c2nnnn2CS(=O)(=O)c2ccc(C)cc2)N2CCN(c3ncccn3)CC2)cc1` (stereo unspecified), the activation factor stood at 0.922 and the activity change, negative = activation was 7.75% (inactive).

For `Cc1cc(NC(=O)CN2C(=O)C3CC=CCC3C2=O)no1` (stereo unspecified), the activation factor was determined as 0.929 and the activity change, negative = activation was 7.05% (inactive).

For the compound `CCN(c1ccccc1)S(=O)(=O)c1ccc(NCC2COc3ccccc3O2)nc1` (stereo unspecified), the activation factor amounted to 1.29 and the activity change, negative = activation is -28.6% (inactive).

On to `C[C@H](CO)N1C[C@H](C)[C@@H](CN(C)S(=O)(=O)c2ccccc2)Oc2ccc(NC(=O)NC3CCCCC3)cc2C1=O`, for which the activation factor was 2.79 and the activity change, negative = activation is -179% (active).

For the compound `COCCN(C(=O)C(F)(F)F)C(C(=O)NC1CCCCC1)c1ccco1` (stereo unspecified), the activation factor worked out at 0.978 and the activity change, negative = activation was 2.15% (inactive).

Regarding `O/N=C1/CC/C(=N\O)c2nn(-c3ccccc3)nc21`, the activation factor worked out at 0.893 and the activity change, negative = activation was 10.7% (inactive).

On to `Cc1cc(C)cc(NC(=O)Nc2cc(S(=O)(=O)N(C)C)ccc2C)c1`, for which the activation factor stood at 3.43 and the activity change, negative = activation was -243% (active).

As to `Cc1cc(C)nc(-n2nc(C)c3c(C(F)(F)F)cc(=O)[nH]c32)n1`, the activation factor came to 1.03 and the activity change, negative = activation was -2.7% (inactive).

On to `Cc1ccc(CN2CCC(C(=O)Nc3cccc(-c4cccc(F)c4)c3)CC2)o1`, for which the activation factor stood at 1.48 and the activity change, negative = activation is -48.2% (inactive).

In the case of `NC(=O)CSc1nnc(-c2cccnc2)n1CCc1ccccc1`, the activation factor is 0.957 and the activity change, negative = activation is 4.35% (inactive).

For `O=C(Nc1ccc(S(=O)(=O)N2CCCCCC2)cc1)C1CCCO1` (stereo unspecified), the activation factor is 0.946 and the activity change, negative = activation is 5.4% (inactive).

In the case of `COc1ccc(OC)c(NS(=O)(=O)c2ccc(NC(C)=O)cc2)c1`, the activation factor came out at 0.988 and the activity change, negative = activation is 1.15% (inactive).

Regarding `O=C(CCl)Oc1ccc2occ(C(=O)c3cccs3)c2c1`, the activation factor was 0.89 and the activity change, negative = activation is 11% (inactive).

`COc1ccc(NC2=C(C(C)=O)C(c3ccc(OC)c(OC)c3)C(C(C)=O)C(C)(O)C2)cc1` (stereo unspecified): the activation factor was 1.08 and the activity change, negative = activation was -7.85% (inactive).

Turning to `COc1cccc(NC(=O)Nc2cc(Cl)ccc2C)c1`, the activation factor stood at 1.41 and the activity change, negative = activation is -40.7% (inactive).

As for `N#C/C(=C/c1ccco1)C(N)=S`, the activation factor is 0.434 and the activity change, negative = activation is 56.5% (inactive).

On to `Cn1nc(OCc2ccccc2)ccc1=O`, for which the activation factor was found to be 0.947 and the activity change, negative = activation is 5.35% (inactive).

Turning to `CCOC(=O)c1ccc(NC(=O)CSc2nnc(C3CCCCC3)n2C)cc1`, the activation factor was found to be 0.933 and the activity change, negative = activation is 6.7% (inactive).

Take `CCOC(=O)c1ccc(NC(=O)NCc2ccc(OC)cc2)cc1`: the activation factor stood at 1.49 and the activity change, negative = activation was -49% (inactive).

Regarding `COc1ccc(S(=O)(=O)NCCc2ccc(F)cc2)cc1`, the activation factor worked out at 0.961 and the activity change, negative = activation is 3.9% (inactive).

As to `CC(Sc1nc2ccccc2n1C)C(=O)NC(c1ccccc1)c1ccccc1` (stereo unspecified), the activation factor was 0.982 and the activity change, negative = activation was 1.75% (inactive).

For `O=C(Nc1ccc(Cl)cc1F)c1cc(S(=O)(=O)N2CCCCC2)ccc1F`, the activation factor is 1.11 and the activity change, negative = activation was -11.5% (inactive).

In the case of `CSc1nccc(-c2nn(-c3ccc(C)cc3)ccc2=O)n1`, the activation factor amounted to 1 and the activity change, negative = activation is -0.05% (inactive).

For `Cc1ccc(-c2noc(CN3CCC(C(N)=O)CC3)n2)cc1`, the activation factor worked out at 0.997 and the activity change, negative = activation was 0.25% (inactive).

With `COc1cc(OC)c2c(-c3cccc(-c4ccc(OC(F)(F)F)cc4)c3)cc(=O)oc2c1`, the activation factor was 0.834 and the activity change, negative = activation was 16.6% (inactive).

`COc1ccc(C2=NOC(Cn3nc(-c4ccccc4)cc3C(=O)NCc3ccc(C)cc3)C2)cc1` (stereo unspecified): the activation factor was found to be 1.57 and the activity change, negative = activation is -57.5% (inactive).

As to `O=C(Oc1cccc(NC(=O)c2ccco2)c1)c1ccc(Br)c(S(=O)(=O)N2CCCCC2)c1`, the activation factor came to 0.907 and the activity change, negative = activation was 9.3% (inactive).

Take `COc1ccccc1CN1CCN(S(=O)(=O)c2ccccc2)CC1`: the activation factor is 0.897 and the activity change, negative = activation is 10.3% (inactive).
